Rows were chosen to be rich in hits. Some 21% of all compounds tested hit in one or more screens of this group.
Pf growth 48h: inhibits P. falciparum growth in the first generation, 48 h; Potency, µM (series often up to 28.7 µM), without a hit: at the top dose activity change, negative = inhibition, usual class: inhibitors; AID 504832; 5.9% of 310,000 active; P. falciparum luciferase growth in erythrocytes, 48 h; further: potency means the concentration at half of the fitted maximal effect; on the % scale 0 is the no-effect control and ±100 the full control effect
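Luciferase-expressing P. falciparum in infected erythrocytes (2% hematocrit, 0.1% parasitemia final) in RPMI 1640/0.5% Albumax were exposed to compound for 48 hours at 37 C, 5% CO2; growth read as luminescence.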
NS1 function inh: blocks influenza NS1 protein function; Potency, µM (series often up to 46.1 µM), inactives show top-dose activity, positive = more growth; AID 2326; 0.4% of 270,000 active; calls by dose curve; further: potency means the concentration at half of the fitted maximal effect; actives are rising curves; nearly all actives have a fitted effect of over 50% in size
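In this qHTS, NS1 from influenza A is expressed in budding yeast, where it slows growth. Cells are switched from glucose to 2% galactose medium (pH 6.0, -URA), treated with compound, and growth recovery is read at OD600.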
Shiga inhibitor: inhibitors of Shiga toxin in Vero cells; Vero cells, Shiga toxin protein synthesis inhibition reporter; inhibition, % at 38.7 µM; 9.2% of 290,000 active; in the data active means inhibition mostly above about 28%, no sharp cut-off; inactive means mostly below about 43%; further: 0% is about no effect
Pf growth 96h: P. falciparum growth inhibition at 96 hour, primary screen for plastid delayed-death inhibitors. P. falciparum luciferase reporter growth, 96 h. Potency, µM (series often up to 28.7 µM), without a hit: top-dose activity change, negative = inhibition, most hits filed as inhibitors. 6.9% of 320,000 active; further: potency means the concentration at half of the fitted maximal effect; on the % scale 0 is the no-effect control and ±100 the full control effect
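Compounds incubated with erythrocytes infected by luciferase-expressing P. falciparum (2% hematocrit, 0.05% parasitemia final) for 96 hours, 37 C in 5% CO2. Growth inhibition scored as decreased luciferase luminescence.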
CHX counter: counter-screen for Shiga toxin inhibitors: cycloheximide protein synthesis inhibition. cell reporter, cycloheximide protein synthesis inhibition counterscreen. max response, %. 12% of 300,000 active. AID 2314; in the data active means max response mostly above about 13%, no sharp cut-off; inactive means mostly below about 14%; further: read at 38.3 µM for the half of the compounds with a filed dose; 0% is about no effect
* marks the source's active call; other numbers are inactive results; i = inactive; u = inconclusive; x = no result given; [ ] = dose if it differs, or a comment. Unless noted, the call rests on the fitted dose curve; in most records, active means well fitted inhibition curve with a large enough effect; inconclusive means small, poorly fitted or top-dose-only effect, or another doubt; inactive means no such curve, though single readings can be large or run the other way.

SMILES | Pf growth 48h | NS1 function inh | Shiga inhibitor | Pf growth 96h | CHX counter
C=C[C@@]1(C)CC(=O)[C@]2(O)[C@@]3(C)[C@H](O)CCC(C)(C)[C@@H]3[C@H](O)[C@H](OC(C)=O)[C@@]2(C)O1 | x | x | -7.2 | x | -1.3
COC(=O)c1cc(=O)n2c(-c3ccc(OC)cc3)csc2n1 | 1.6% | 2.0% | -10.5 | u | 6.2
CN(Cc1ccccc1)C(=O)COc1ccc(-c2nnco2)cc1 | 0.8% | 16.1% | 10.5 | u | 8.0
CC(C)N(Cc1nc(-c2ccccc2)no1)C(=O)C(Cl)(Cl)Cl | 1.85µM* | -14.0% | 0.8 | -31.5%[1.15 µM] | 8.0
CCC1(c2cccc(O)c2)CCCCN(C)C1 (stereo unspecified) | -4.0% | x | x | 14.2% | x
O=C(Cn1ncc2c(=O)oc3ccccc3c21)NCCC1=CCCCC1 | -7.6% | -7.5% | 1.2 | 9.28µM* | -1.2
C=CCc1ccccc1OCC(O)CNC (stereo unspecified) | x | -0.8% | 21.7 | 1.17µM* | -3.2
OC(COc1cccc2ccccc12)CN1CCN(c2ccccc2Cl)CC1 (stereo unspecified) | -29.0% | -75.4% | -8.0 | -16.3% | 0.3
COc1ccc(C(=O)NC2CCC(O)CC2)cc1S(=O)(=O)NCc1ccc(Cl)cc1 (stereo unspecified) | 13.1µM* | x | x | u | x
c1coc(-c2nnc(-c3cccs3)o2)c1 | 107.9% | -15.4% | 81.3* | 20.7% | 49.3*
c1ccc(-c2onc(-c3ccco3)c2-c2ccc3[nH]ccc3c2)cc1 | -4.5% | 21.8% | 42.1* | u | 34.5*
Cc1cccc(/C=N/NC(=O)c2ccccc2OCc2cccc(Br)c2)n1 | 14.7µM* | -19.8% | 12.0 | u | 1.5
O=C(Nc1ccc(Cl)c(C(F)(F)F)c1)C1CCCN(S(=O)(=O)c2cnc[nH]2)C1 (stereo unspecified) | u | -8.2% | -8.6 | 10.4µM* | 1.8
COc1ccccc1NC(=O)C1=C(C)NC(=O)NC1c1cccs1 (stereo unspecified) | -22.1% | x | -0.7 | 20.8% | -4.3
COc1ccc(N2CCN(C(=O)Cc3ccc(S(=O)(=O)N4CCOCC4)s3)CC2)cc1 | u | x | -6.7 | u | 10.7
COC(=O)c1ccc(N2CCN(c3ccccc3)CC2)c(NC(=O)C2CC2)c1 | u | 23.8% | -3.7 | u | -2.5
CCOC(=O)C1=C(N)Oc2cc(O)ccc2C1c1ccc([N+](=O)[O-])cc1 (stereo unspecified) | 9.28µM* | 2.6% | -12.8 | u | -3.5
N#Cc1c(-c2ccc3c(c2)OCO3)cc[nH]c1=O | 3.2% | 8.7% | -17.4 | 2.5% | -8.0
COC(=O)C1=C(C)N(c2cc(C)cc(C)c2)/C(=C/c2ccco2)C1=O | 8.28µM* | x | 40.7 | 4.9% | 23.5
Cc1ccc(C)c(OC(=O)CN2C(=O)c3ccccc3C2=O)c1 | -6.6% | -17.8% | x | u | 2.0
COc1ccc(/C=C/S(=O)(=O)NCc2ccccc2)cc1OC | 11.7µM* | x | -9.9 | 38.7% | -0.5
Cc1cccc(NC(=O)CSc2nc3ccccc3nc2N2CCCCC2)c1 | 13.1µM* | 0.4% | 2.7 | u | -3.6
COc1ccc(CN=C2NN=C(c3ccc(Cl)cc3)CS2)cc1 | -16.9% | x | 52.1* | u | 20.8*
COc1cccc(CN2CC(C(=O)N(C)Cc3ccc(C)cc3)CCC2=O)c1 (stereo unspecified) | u | -10.6% | 29.4 | 4.5% | 43.3*
O=C(CC1SCCNC1=O)Nc1cccc(Cl)c1 (stereo unspecified) | 36.8% | 3.6% | 38.9* | x | 16.6*
SMILES | Pf growth 48h | NS1 function inh | Shiga inhibitor | Pf growth 96h | CHX counter
COc1ccc(CC2(CO)CCN(Cc3cccc4nccnc34)CC2)cc1 | -5.0% | 2.8% | -7.8 | u | -2.8
O=C(COC(=O)c1nc(-c2ccccc2)n(-c2cccc(C(F)(F)F)c2)n1)NCc1cccs1 | 20.2% | -7.3% | -10.6 | 10.8% | -1.9
CCOC(=O)CN1C(=O)NC2(CCCc3ccccc32)C1=O (stereo unspecified) | 9.1% | 0.3% | 0.8 | 26.8% | -0.7
Cc1cccc(-c2noc(CCCC(=O)NC3CCCC3)n2)c1 | -3.7% | -5.8% | 3.8 | 2.0% | 0.4
COC(CNS(=O)(=O)c1cc2c3c(c1)CCN3C(=O)CC2)OC | 12.6% | -1.2% | -9.6 | 26.9% | 2.3
CC1=NNC(=O)C1Oc1ccccc1 (stereo unspecified) | 10.6% | 0.0% | 2.0 | 40.1% | 0.7
CC1=C(C(=O)OC(C)C)C(c2ccccn2)n2ncnc2N1 (stereo unspecified) | -10.9% | -0.6% | 1.5 | -10.1% | -2.8
O=C(O)/C=C/c1ccc(S(=O)(=O)Nc2ccc(C(=O)NCC(=O)O)cc2)cc1 | 46.1% | 5.6% | 16.0 | 14.9% | 0.6
Cc1ccc(C(=O)CNc2ccc(C)cc2C)cc1 | 62.9% | -10.7% | x | u | 13.1*
Cc1nn(CCCC(=O)NCCc2ccc(Cl)cc2)c(=O)c2nn(-c3ccccc3)c(C)c12 | -13.5% | -1.6% | 21.6 | 13.1µM* | -1.0
CCOC(=O)c1ccc(N2C(=O)C=C(N3CCOCC3)C2=O)cc1 | 11.5% | 2.9% | -5.8 | u | -1.7
Cc1nc2sc3c(c2c(=O)n1/N=C/c1cccnc1)CCCC3 | u | x | -5.9 | u | -1.7
Cc1ccc(N[C@H](c2ccccc2)c2ccc3cccnc3c2O)cc1 | x | 1.4% | x | x | x
CCOc1ccc2nc(NC(=O)CSc3ccccc3)sc2c1 | 5.0% | 2.1% | 69.0 | x | 18.4*
O=[N+]([O-])c1ccc(O)c(/C=N/n2c(CO)nc3ccccc32)c1 | u | -44.7% | -2.4 | 13.1µM* | -3.1
COc1ccccc1C(=O)N/C(=C\c1cn(C)c2ccccc12)C(=O)NCCCn1ccnc1 | u | 8.0% | 14.8 | u | -3.3
CC1=C(C(=O)Nc2ccccc2C(=O)NCCCN2CCN(C)CC2)SCCO1 | 24.0% | 6.3% | 13.5 | 14.4% | -4.7
COc1ccc(C)cc1N(C(=O)c1cccc(F)c1)c1nc2ccccc2s1 | u | 10.2% | -4.1 | u | -1.0
CCOC(=O)c1c(NC(=O)C(F)(OC)C(F)(F)F)sc2c1CCN(C)C2 (stereo unspecified) | u | 5.5% | -7.0 | 10.4µM* | -3.7
CSc1cccc(NC(=O)c2[nH]c(C)c(C(C)=O)c2C)c1 | -73.4% | -7.4% | 93.5* | u | 43.9*
COc1ccc(C2=Nn3c(nnc3-c3ccccc3C)SC2)cc1OC | x | x | 2.2 | x | -3.1
COC(=O)c1cc2sccc2n1CC(=O)Nc1cccc(SC)c1 | -13.6% | 13.4% | -5.4 | 3.29µM* | -2.3
CCc1cc(C(=O)Cc2cnn(-c3ccccc3)c2)c(O)cc1O | u | -5.6% | 17.0 | u | 22.8

Bioassay records from PubChem BioAssay.
